This passage reports growth results from PubChem BioAssay (NCI).

Each structure is given as a SMILES string. The panel holds about 83,000 compounds, 20% with a hit somewhere; the sample as a whole holds those more often.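 Single-concentration screen, 48 h exposure, 96-well plates. Endpoint: percent growth. Below 10 = active.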 Unmarked numbers belong to inactive results. Calls of active or inactive are those of the source.

Test systems include NCI-H23 lung; NCI-H226 lung; NCI-H322M lung; HOP-62 NSCLC; NCI-H460 lung; HOP-92 NSCLC; NCI-H522 lung; A549/ATCC NSCLC; 786-0 renal; COLO 205 colon; DU-145 prostate; K-562 leukemia; MALME-3M melanoma; MDA-MB-231 breast; RXF 393 renal; SF-268 CNS; SF-295 CNS; SF-539 CNS; UACC-257 melanoma; M14 melanoma.
Common to all, as to assay: NCI-60 one-dose screen, 48 h (100 = growth as untreated, 0 = no growth, -100 = all killed)
Holding throughout (details): 10 µM unless noted

`Cc1cc(Cl)cc(CN(Cc2ccccc2)Cc2c(O)ccc3ccccc23)c1O`: the growth in the test with NCI-H23 lung was 93.6%; with NCI-H226 lung, 104%; in the test with NCI-H322M lung, 95.7%; in the test on HOP-62 NSCLC, 92.3%; in the test with NCI-H460 lung it was 104%; in the test on HOP-92 NSCLC it was 83.7%. Further, the growth with NCI-H522 lung is 83%; with A549/ATCC NSCLC it was 98%; in the test on 786-0 renal, 103%; in the test on COLO 205 colon, 115%; with DU-145 prostate, 98.1%; with K-562 leukemia, 101%. Besides, the growth with MALME-3M melanoma was 96.7%; in the test with MDA-MB-231 breast, 100%; in the test on RXF 393 renal it was 109%; with SF-268 CNS, 90.8%; with SF-295 CNS, 104%; in the test with SF-539 CNS, 103%. Also, the growth in the test with UACC-257 melanoma is 100%; with M14 melanoma, 104%.

For `O=C(O)COc1ccc2c(=O)c3sc4c(=O)c5ccccc5c(=O)c4c3c(=O)c2c1`, the growth in the test on NCI-H23 lung is -39.6% (active); in the test with NCI-H226 lung, 28.6%; with NCI-H322M lung, -96.5% (active); in the test with HOP-62 NSCLC, -81.1% (active); with NCI-H460 lung, -63.2% (active); in the test on HOP-92 NSCLC, 104%. Also, the growth in the test on NCI-H522 lung was 10.9%; with A549/ATCC NSCLC it was -44.8% (active); with 786-0 renal, 70.9%; with COLO 205 colon, -46.2% (active); in the test with DU-145 prostate, -89.6% (active); in the test on K-562 leukemia, 24.9%. The growth in the test on MALME-3M melanoma is -75.4% (active); with MDA-MB-231 breast it was 45.2%; in the test on RXF 393 renal it was 49.3%; in the test on SF-268 CNS, 44.7%; with SF-295 CNS, -97% (active); in the test on SF-539 CNS, -45.7% (active). In addition, the growth in the test with UACC-257 melanoma was -3.61% (active); in the test with M14 melanoma, -95.6% (active).

On to `COc1ccc(-c2[nH]c3ccc(OC)cc3c2C=C(C#N)C#N)cc1`, for which the growth was 32.9% with NCI-H23 lung; 59.7% with NCI-H226 lung; 58.8% in the test with NCI-H322M lung; 32.5% with HOP-62 NSCLC; 17.2% with NCI-H460 lung; 20.3% with HOP-92 NSCLC. The growth was -8.75% (active) in the test with NCI-H522 lung; 32.5% in the test with A549/ATCC NSCLC; 28.9% in the test on 786-0 renal; 5.59% (active) with COLO 205 colon; 12.5% in the test with DU-145 prostate; 4.8% (active) in the test on K-562 leukemia. Further, the growth in the test with MALME-3M melanoma is 60%; with MDA-MB-231 breast, 53.7%; with RXF 393 renal it was 34.4%; in the test on SF-268 CNS, 52.7%; in the test with SF-295 CNS, -47.1% (active); with SF-539 CNS it was 23.2%. The figures for the growth with UACC-257 melanoma and with M14 melanoma were 60.2% and -13.3% (active), respectively.

`COc1c(O)cc2oc3cc(O[C@@H]4OC(C)[C@@H](O)[C@H](O)C4O)c(CC=C(C)C)c(O)c3c(=O)c2c1CC=C(C)C` (stereo not given in full): the growth is 89.4% with NCI-H23 lung; 90.1% in the test on NCI-H226 lung; 107% with NCI-H322M lung; 110% in the test on HOP-62 NSCLC; 90.5% in the test on NCI-H460 lung; 89.2% in the test on HOP-92 NSCLC. For the same compound, the growth with NCI-H522 lung is 68.5%; with A549/ATCC NSCLC, 80%; in the test on 786-0 renal, 101%; in the test on COLO 205 colon, 114%; in the test with DU-145 prostate it was 103%; with K-562 leukemia, 74.3%. Also, the growth in the test with MALME-3M melanoma is 103%; in the test with MDA-MB-231 breast it was 89.5%; in the test on RXF 393 renal, 103%; in the test on SF-268 CNS it was 92.7%; in the test on SF-295 CNS, 93.3%; with SF-539 CNS, 99%. Besides, the growth in the test on UACC-257 melanoma was 104%; in the test with M14 melanoma it was 99.8%.

Turning to `O=[N+]([O-])c1ccc(Oc2ccc(-c3ccccc3)cc2)cc1`, the growth in the test on NCI-H23 lung is 85.3%; in the test on NCI-H226 lung it was 76.7%; in the test with NCI-H322M lung, 100%; in the test on HOP-62 NSCLC, 92.1%; with NCI-H460 lung, 92.9%; in the test with HOP-92 NSCLC it was 74.3%. The growth with NCI-H522 lung was 67.5%; with A549/ATCC NSCLC, 91.5%; with 786-0 renal it was 84.6%; in the test with COLO 205 colon it was 109%; in the test with DU-145 prostate, 97.5%; in the test with K-562 leukemia it was 70.8%. For the same compound, the growth is 109% in the test on MALME-3M melanoma; 88.5% in the test on MDA-MB-231 breast; 102% with RXF 393 renal; 94.5% in the test with SF-268 CNS; 89.4% with SF-295 CNS; 94.7% in the test on SF-539 CNS. The growth in the test on UACC-257 melanoma was 98.1%; in the test with M14 melanoma, 98.3%.

Take `O=CN1N=C(c2ccc(F)cc2)CC1c1cccc(Nc2ccnc3cc(C(F)(F)F)ccc23)c1` (stereo not given): the growth in the test on NCI-H23 lung was 42.5%; in the test with NCI-H226 lung, 60.3%; in the test with NCI-H322M lung, 85.1%; with HOP-62 NSCLC, 60.8%; in the test with NCI-H460 lung, 46.7%; with HOP-92 NSCLC, 67.4%. Besides, the growth is 45.6% in the test on NCI-H522 lung; 61% in the test with A549/ATCC NSCLC; 76.1% in the test on 786-0 renal; 32.3% in the test with COLO 205 colon; 70.9% in the test with DU-145 prostate; 22.7% with K-562 leukemia. Also, the growth in the test with MALME-3M melanoma is 67.9%; in the test with MDA-MB-231 breast, 72.5%; with RXF 393 renal it was 71.2%; in the test on SF-268 CNS, 51.9%; in the test with SF-295 CNS it was 44.2%; in the test on SF-539 CNS, 77.5%. Besides, the growth in the test with UACC-257 melanoma was 48.6%; in the test with M14 melanoma, 70%.

As to `Cc1cccc2nc3c(n12)C(=O)C(=O)c1ccccc1-3`, the growth with NCI-H23 lung was 39.6%; with NCI-H226 lung it was 80%; in the test with NCI-H322M lung, 90%; in the test with HOP-62 NSCLC it was 26%; in the test on NCI-H460 lung it was 37.3%; with HOP-92 NSCLC, 92.6%. For the same compound, the growth with NCI-H522 lung is 43.8%; in the test on A549/ATCC NSCLC, 61.2%; in the test with 786-0 renal it was 106%; in the test on COLO 205 colon, 98.3%; with DU-145 prostate, 76.9%; with K-562 leukemia, 28.9%. The growth with MALME-3M melanoma is 64.4%; with MDA-MB-231 breast it was 63.9%; in the test on RXF 393 renal, 103%; in the test with SF-268 CNS it was 80.8%; in the test on SF-295 CNS, 82.7%; in the test with SF-539 CNS, 69.3%. In addition, the values for the growth in the test on UACC-257 melanoma and in the test with M14 melanoma were 49.5% and 67.1%, respectively.

For the compound `CC(C)C[C@H](C(=O)O)N(C)C(=O)[C@@H]1CCCN1C(=O)[C@H](C)OC(=O)[C@H](CCC(N)=O)NC(=O)[C@@H]1CCC(=O)N1`, the growth in the test with NCI-H23 lung is 109%; in the test with NCI-H226 lung, 101%; with NCI-H322M lung, 98.5%; with HOP-62 NSCLC it was 93.4%; in the test on NCI-H460 lung it was 111%; in the test on HOP-92 NSCLC it was 102%. For the same compound, the growth was 88.7% with NCI-H522 lung; 92.2% in the test with A549/ATCC NSCLC; 96.1% in the test with 786-0 renal; 99.3% with COLO 205 colon; 106% in the test on DU-145 prostate; 93.2% in the test on K-562 leukemia. Besides, the growth was 109% in the test with MALME-3M melanoma; 108% in the test on MDA-MB-231 breast; 135% in the test on RXF 393 renal; 97.4% in the test with SF-268 CNS; 93.7% in the test on SF-295 CNS; 97.7% with SF-539 CNS. Besides, the growth in the test with UACC-257 melanoma was 95.2%; in the test with M14 melanoma, 99.9%.
